Molecules are shown by their SMILES. A number with no mark means an inactive call. Inconclusive results are not listed. Activity calls are given as the source filed them. Unless noted, the call rests on the fitted dose curve; in most records, active means well fitted curve in the direction sought with a large enough effect in the repeat runs; inconclusive means weak or mixed curves; inactive means no such curve, though single readings can be large; an effect the other way counts as inactive or inconclusive.

A short description of experiment [1]: qHTS assay to identify small molecule agonists of the estrogen receptor alpha (ER-alpha) signaling pathway in the presence of an antagonist - cell viability counter screen (AID 1259386).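 Further: series mostly up to about 92 µM; cells exposed to compounds for 22 h at 37 °C before the viability read; nearly all actives have a fitted effect of over 30% in size.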 In outline:
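The test measures whether compounds kill ER-alpha reporter cells (VM7Luc4E2) under antagonist co-treatment (ICI-182,780, 10.0nM). Fluorescence from CellTiter-Fluor is read after a 22hr exposure.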
In general terms: Quantitative high-throughput screening tests each substance at several concentrations.

Experiment [2] deals with Progesterone receptor (Homo sapiens) (UniProt P06401). The experiment can be described thus: qHTS assay to identify small molecule agonists of the progesterone receptor (PR) signaling pathway (AID 1346784; calls by dose curve; further: nearly all actives have a fitted effect of over 30% in size). In outline: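 Agonist qHTS: compounds pinned onto 3,000 PR-UAS-bla HEK 293T cells per well in charcoal-stripped serum medium, 16hr at 37C, then beta-lactamase activity measured by LiveBLAzer FRET fluorescence after 2 hours at room temperature.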
Progesterone receptor (Homo sapiens), sequence (P06401 whole entry, looked up): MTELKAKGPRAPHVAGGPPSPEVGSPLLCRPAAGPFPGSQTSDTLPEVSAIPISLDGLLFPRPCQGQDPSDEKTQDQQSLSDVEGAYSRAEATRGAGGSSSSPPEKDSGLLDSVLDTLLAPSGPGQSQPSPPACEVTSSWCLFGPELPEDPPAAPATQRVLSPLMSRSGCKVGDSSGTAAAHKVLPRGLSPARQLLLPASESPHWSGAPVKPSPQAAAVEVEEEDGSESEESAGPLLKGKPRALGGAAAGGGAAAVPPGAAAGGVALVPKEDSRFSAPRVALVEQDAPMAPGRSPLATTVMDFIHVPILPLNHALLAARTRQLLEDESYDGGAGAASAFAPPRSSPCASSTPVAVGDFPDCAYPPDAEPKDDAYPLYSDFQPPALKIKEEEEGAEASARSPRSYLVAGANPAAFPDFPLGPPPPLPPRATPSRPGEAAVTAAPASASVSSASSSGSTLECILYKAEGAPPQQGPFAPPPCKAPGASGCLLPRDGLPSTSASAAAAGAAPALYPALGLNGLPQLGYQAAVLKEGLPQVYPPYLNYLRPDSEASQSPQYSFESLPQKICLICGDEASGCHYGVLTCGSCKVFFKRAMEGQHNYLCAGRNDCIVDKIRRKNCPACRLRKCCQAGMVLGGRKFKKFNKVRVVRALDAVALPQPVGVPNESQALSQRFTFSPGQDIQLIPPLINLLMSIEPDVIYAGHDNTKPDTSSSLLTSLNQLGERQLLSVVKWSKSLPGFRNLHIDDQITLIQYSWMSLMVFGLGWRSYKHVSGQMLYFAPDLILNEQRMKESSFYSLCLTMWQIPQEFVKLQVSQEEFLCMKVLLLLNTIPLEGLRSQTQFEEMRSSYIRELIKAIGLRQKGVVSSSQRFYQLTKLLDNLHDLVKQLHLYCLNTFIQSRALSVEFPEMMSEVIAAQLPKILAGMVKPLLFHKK

A short description of experiment [3]: qHTS assay to identify small molecule antagonists of the progesterone receptor (PR) signaling pathway - cell viability counter screen (AID 1346798). Further: nearly all actives have a fitted effect of over 50% in size. Further: potency means the concentration at half of the fitted maximal effect. In outline: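 Cytotoxicity read as CellTiter-Glo luminescence (30 min, room temperature) in the same wells as the beta-lactamase readout. HEK293T PR-UAS-bla cells in charcoal-stripped 2% FBS received compound and R5020, then 16 h at 37C, 5% CO2.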

The nature of experiment [4]: qHTS assay to identify small molecule agonists of the progesterone receptor (PR) signaling pathway - cell viability counter screen (AID 1346799; calls by dose curve; further: nearly all actives have a fitted effect of over 45% in size). In outline: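 Cytotoxicity measured by CellTiter-Glo luminescence (30 min, RT) in the same wells as the PR beta-lactamase agonist read. Those HEK293T cells had 16 h compound treatment at 37 C in 2% charcoal-stripped FBS medium.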

Experiment [5] can be described thus: qHTS assay to identify small molecule antagonists of the TGF-beta/Smad signaling pathway - cell viability counter screen (AID 1346824). Further: nearly all actives have a fitted effect of over 50% in size. In outline:
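SBE-bla HEK 293T cells, incubated overnight, then compound plus 0.25 ng/mL TGF-beta1 (stock added) for 5 hr at 37 C. Viability was read in the same wells by CellTiter-Glo luminescence after 30 min at room temperature.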

Experiment [6] in a line: qHTS assay to identify small molecule agonists of the TGF-beta/Smad signaling pathway - cell viability counter screen (AID 1346829). Further: top concentration of the series differs between compounds; nearly all actives have a fitted effect of over 45% in size. In outline:
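Here the cytotoxicity of library compounds is measured in SBE-bla HEK 293T cells treated for 5 hr, using CellTiter-Glo added to wells already read for the beta-lactamase reporter.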

A short description of experiment [7]: qHTS assay to identify small molecule agonists of the TGF-beta/Smad signaling pathway (AID 1346859; active means well fitted activation curve with a large enough effect in the signal ratio in the repeat runs, not every such curve was filed as active; the % refers to the signal ratio; further: series mostly up to about 77 µM). In outline:
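Fluorescence (ex 405 nm; em 460 and 530 nm) was read 2 h after LiveBLAzer FRET substrate at RT. The preceding compound treatment of overnight-plated SBE-bla HEK293T cells lasted 5 h at 37 C.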

The target in experiment [8] is Thyrotropin-releasing hormone receptor (Homo sapiens) (UniProt P34981). Nature of the experiment: qHTS assay to identify small molecule antagonists of the thyrotropin-releasing hormone receptor (TRHR) signaling pathway (AID 1346877; active means well fitted inhibition curve with a large enough effect in the repeat runs, not every such curve was filed as active; further: series mostly up to about 51 µM). Summed up: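 Overnight-plated (18 h, 37 °C) HEK293 cells expressing TRHR were dye-loaded 2 h, treated with compound, then stimulated with TRH at 1 nM final. Fluorescence intensity was captured every second for 3 min.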
Thyrotropin-releasing hormone receptor (Homo sapiens), sequence (P34981 whole entry, looked up): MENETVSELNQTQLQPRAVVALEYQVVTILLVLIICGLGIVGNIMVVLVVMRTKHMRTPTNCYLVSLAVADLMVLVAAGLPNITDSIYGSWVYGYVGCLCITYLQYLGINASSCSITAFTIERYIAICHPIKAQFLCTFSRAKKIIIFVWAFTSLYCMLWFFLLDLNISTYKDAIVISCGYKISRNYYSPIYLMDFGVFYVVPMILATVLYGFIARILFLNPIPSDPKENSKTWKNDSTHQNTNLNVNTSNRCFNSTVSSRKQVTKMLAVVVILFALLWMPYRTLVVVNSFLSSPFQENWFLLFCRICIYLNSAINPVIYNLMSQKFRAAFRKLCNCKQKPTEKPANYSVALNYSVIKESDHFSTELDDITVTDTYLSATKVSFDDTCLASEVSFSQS

Experiment [9] has the same target. Nature of the experiment: qHTS assay to identify small molecule agonists of the thyrotropin-releasing hormone receptor (TRHR) signaling pathway (AID 1346891; calls by dose curve; further: series mostly up to about 58 µM). In outline: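 Agonist-mode intracellular calcium readout: kinetic fluorescence over 3 min at 1 s intervals after compound addition to TRHR-HEK293 cells (18 h seeded, 2 h dye-loaded at 37 C). Fifteen concentrations, triplicates.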

Experiment [10] can be described thus: Human pregnane X receptor (PXR) small molecule agonists, qHTS cell viability counter screen (AID 1346977). Further: nearly all actives have a fitted effect of over 50% in size. Summed up: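 Same-well viability read: CellTiter-Fluor added after 23 hr compound exposure, fluorescence measured 1 hr later. Cells were PXR-Luc HepG2 seeded at 2,000/well in 5% charcoal-stripped FBS medium, rested 5 hr before dosing at 37 C.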
Experiment [11] can be described thus: Caspase-3/7 induction in HepG2 cells by small molecules, qHTS assay (AID 1346978). Further: nearly all actives have a fitted effect of over 15% in size. In outline:
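Wild-type HepG2 cells, 2,000/well, settled 5 hr at 37 C and 5% CO2, then compound-treated for 17 hr; caspase-3/7 activity read by luminescent Caspase-Glo 3/7 after 30 min at room temperature.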

A short description of experiment [12]: Caspase-3/7 induction in CHO-K1 cells by small molecules, qHTS cell viability counter screen (AID 1346979). Further: nearly all actives have a fitted effect of over 35% in size. Summed up: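 Cytotoxicity counter screen: CellTiter-Fluor added to compound-treated wild-type CHO-K1 cells at 16 h (37C, 5% CO2), fluorescence measured 1 h later; same wells as caspase-3/7 measurement.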
Experiment [13] is described as follows: Caspase-3/7 induction in CHO-K1 cells by small molecules, qHTS assay (AID 1346980). Further: nearly all actives have a fitted effect of over 15% in size. Summed up:
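Wild-type CHO-K1 cells exposed to compounds for 17hr at 37 C, 5% CO2. Caspase-3/7 activity then measured by Caspase-Glo 3/7 luminescence after 30min at room temperature.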

A short description of experiment [14]: Caspase-3/7 induction in HepG2 cells by small molecules, qHTS cell viability counter screen (AID 1346981). Further: series mostly up to about 92 µM; nearly all actives have a fitted effect of over 30% in size. Summed up:
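Treatment of HepG2 cells with DMSO-delivered compounds ran 16 hr at 37 C following a 5-hr pre-incubation of 2,000 cells/well. CellTiter-Fluor fluorescence, read after 1 hr, served as the viability measure in a qHTS format.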

The target of experiment [15] is Nuclear receptor subfamily 1 group I member 2 (Homo sapiens) (UniProt O75469). The experiment can be described thus: Human pregnane X receptor (PXR) small molecule agonists, qHTS assay (AID 1346982). Further: nearly all actives have a fitted effect of over 35% in size. Further: potency means the concentration at half of the fitted maximal effect. Summed up: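 Stable HepG2 line reporting PXR-mediated CYP3A4 expression via luciferase. Treatment: 24 hr with compounds in DMSO at 37 C. Detection: ONE-Glo luminescence.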
Nuclear receptor subfamily 1 group I member 2 (Homo sapiens), sequence (O75469 whole entry, looked up): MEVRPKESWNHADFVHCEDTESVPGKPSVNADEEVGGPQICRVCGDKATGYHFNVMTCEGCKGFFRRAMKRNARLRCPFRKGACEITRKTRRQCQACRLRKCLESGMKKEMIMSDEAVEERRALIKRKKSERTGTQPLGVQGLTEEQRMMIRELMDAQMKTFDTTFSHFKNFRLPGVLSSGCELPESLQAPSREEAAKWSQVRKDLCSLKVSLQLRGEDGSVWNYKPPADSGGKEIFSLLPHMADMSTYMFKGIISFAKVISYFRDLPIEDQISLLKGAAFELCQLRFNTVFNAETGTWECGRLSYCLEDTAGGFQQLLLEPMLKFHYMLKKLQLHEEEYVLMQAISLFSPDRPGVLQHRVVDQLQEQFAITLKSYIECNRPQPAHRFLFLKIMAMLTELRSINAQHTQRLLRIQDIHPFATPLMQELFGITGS

Experiment [16] deals with Progesterone receptor (Homo sapiens) (UniProt P06401). Nature of the experiment: qHTS assay to identify small molecule antagonists of the progesterone receptor (PR) signaling pathway (AID 1346795; active means well fitted inhibition curve with a large enough effect in the signal ratio in the repeat runs, not every such curve was filed as active; the % refers to the signal ratio). In outline: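 Antagonist mode with agonist R5020 at 1 nM final and 16 hr incubation at 37C. Reporter was beta-lactamase driven by UAS in HEK293T (PR-UAS-bla), 2% charcoal-stripped serum; signal from LiveBLAzer FRET substrate, 2 hr at room temperature.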

Experiment [17] addresses Cytochrome P450 2D6 (Homo sapiens) (UniProt P10635). The experiment can be described thus: Cytochrome P450 Family 2 Subfamily D Member 6 (CYP2D6) small molecule antagonists: luciferase reporter qHTS assay (AID 1671196). Further: nearly all actives have a fitted effect of over 50% in size. Further: potency means the concentration at half of the fitted maximal effect. In outline:
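Chemicals tested for interference with CYP2D6 activity; proluciferin substrate, NADPH regeneration, 1 h at room temperature, luminescent detection.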

The target of experiment [18] is Nuclear receptor subfamily 1 group I member 2 (Rattus norvegicus) (UniProt Q9R1A7). Nature of the experiment: Rat pregnane X receptor (rPXR) activation by small molecules, qHTS assay (AID 1346983). Further: nearly all actives have a fitted effect of over 20% in size. The following applies: rPXR luciferase reporter cells, One-Glo luminescence, 24 h; max activation: active compounds read high. In outline:
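Cell-based rPXR activation assay: rPXR cells, 2,000 per well, rested 5hr at 37 C, then exposed to compounds in DMSO for 24 hr at 37 C. Luciferase activity read by One-Glo luminescence after 30 min at room temperature.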
On the % scale 0 is the no-effect control and ±100 the full control effect.

Cytochrome P450 2D6 (Homo sapiens), sequence (P10635 whole entry, looked up): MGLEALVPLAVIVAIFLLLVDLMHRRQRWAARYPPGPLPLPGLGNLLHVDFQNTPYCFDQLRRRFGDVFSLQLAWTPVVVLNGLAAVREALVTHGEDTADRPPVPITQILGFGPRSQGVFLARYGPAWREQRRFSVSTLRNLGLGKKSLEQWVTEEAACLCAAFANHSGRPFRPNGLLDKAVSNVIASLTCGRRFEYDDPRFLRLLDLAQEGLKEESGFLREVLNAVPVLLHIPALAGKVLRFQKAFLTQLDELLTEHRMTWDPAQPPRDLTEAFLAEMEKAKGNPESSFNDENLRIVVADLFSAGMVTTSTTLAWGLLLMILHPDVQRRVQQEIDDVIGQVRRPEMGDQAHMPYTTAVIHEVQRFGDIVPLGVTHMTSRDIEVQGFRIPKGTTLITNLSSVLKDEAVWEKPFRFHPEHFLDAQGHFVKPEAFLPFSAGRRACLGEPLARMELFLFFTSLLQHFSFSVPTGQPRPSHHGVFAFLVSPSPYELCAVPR
Nuclear receptor subfamily 1 group I member 2 (Rattus norvegicus), sequence (Q9R1A7 whole entry, looked up): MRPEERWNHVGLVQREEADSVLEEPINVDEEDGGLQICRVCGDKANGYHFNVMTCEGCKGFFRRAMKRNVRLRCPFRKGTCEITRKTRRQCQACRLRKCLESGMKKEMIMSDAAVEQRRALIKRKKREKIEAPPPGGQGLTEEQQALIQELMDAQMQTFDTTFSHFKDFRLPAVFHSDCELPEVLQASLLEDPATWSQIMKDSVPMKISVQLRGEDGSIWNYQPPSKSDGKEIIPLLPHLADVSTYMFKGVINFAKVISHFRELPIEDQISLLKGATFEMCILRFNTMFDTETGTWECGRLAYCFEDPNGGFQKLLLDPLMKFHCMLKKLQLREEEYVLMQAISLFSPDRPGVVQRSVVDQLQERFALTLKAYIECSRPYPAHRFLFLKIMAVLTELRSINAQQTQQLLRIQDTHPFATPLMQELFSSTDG

As for `Cc1ccc2c(ccc3ccccc32)c1`, the Potency result in experiment [1], in experiment [3], in experiment [4], in experiment [5], in experiment [6] and in experiment [9] was “inactive” each time. The Potency result in [10], in [12], in experiment [13] and in [14] was “inactive” each time. Besides, the outcome in [2], in [7], in experiment [8] and in experiment [11] was inactive. The Potency in experiment [15] was 54.6 µM (active).
For the compound `C[C@@H](C1=C(CCN(C)C)Cc2ccccc21)c1ccccn1`, the Potency result in [1], in experiment [16], in experiment [4], in experiment [5], in [6] and in experiment [12] was “inactive” each time. The Potency result in experiment [13], in experiment [14] and in [15] was “inactive” each time. The compound was called inactive in [2], in experiment [7] and in [11]. In addition, the Potency in experiment [17] is 11 µM (active).
Regarding `CCCCCC(CO)CCC` (configuration not stated), the Potency result in [1], in [3], in experiment [4], in experiment [5], in experiment [9] and in experiment [10] was “inactive” in each case. Moreover, the Potency entry in experiment [12], in experiment [13], in [14], in [15] and in experiment [17] was “inactive” each time. The compound was called inactive in experiment [2], in experiment [7], in experiment [8] and in [11].
As for `O=C(O)Cc1cc(I)c(Oc2ccc(O)c(I)c2)c(I)c1`, the Potency result in [1], in experiment [3], in [4], in experiment [5], in experiment [6] and in experiment [9] was “inactive” in each case. Also, the Potency result in experiment [10], in [12] and in [14] was “inactive” throughout. The compound was called inactive in [2], in experiment [8] and in experiment [11]. For the same compound, the max activation in experiment [18] was -1.77%.
For the compound `CC[C@H](C)[C@@H](C(=O)O)n1sc2ccccc2c1=O`, the Potency result in experiment [1], in experiment [4], in experiment [5], in [9], in [10] and in experiment [12] was “inactive” each time. Besides, the Potency entry in [13], in experiment [14], in experiment [15] and in [17] was “inactive” each time. Moreover, the result in [2], in experiment [7], in experiment [8] and in experiment [11] was inactive. For the same compound, in experiment [3], the Potency was 30.6 µM (active).
Regarding `O=C1CCCCCO1`, the Potency entry in experiment [1], in experiment [3], in experiment [4], in [5], in experiment [6] and in [9] was “inactive” in each case. Further, the Potency entry in experiment [10], in [12], in [13], in experiment [14] and in experiment [15] was “inactive” throughout. In addition, the outcome in [2], in experiment [7], in experiment [8] and in experiment [11] was inactive.
Regarding `CC(C)CC=O`, the Potency entry in [1], in experiment [3], in experiment [4], in experiment [5], in experiment [6] and in [9] was “inactive” throughout. In addition, the Potency entry in experiment [10], in [12], in [13], in experiment [14], in [15] and in [17] was “inactive” throughout. Also, the compound was classed as inactive in experiment [2], in experiment [7], in experiment [8] and in experiment [11].

(Values after PubChem BioAssay (Tox21).)
